Laboratory results from PubChem BioAssay AID1063 (University of Pittsburgh Molecular Library Screening Center, 2008).
The whole screen tested about 200,000 compounds, of which about 18,000 (9%) were called active. Rule as the data show it: active = inhibition above about 50%; inactive = the rest. The list comes from a sample in which actives are over-represented; it also holds similar structures and randomly drawn compounds.

Assay: Leishmania major promastigote growth inhibition, primary screen (AID 1063);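 also: promastigotes grown with compound for 44 hours at 28 °C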
Conditions: Leishmania major promastigotes, resazurin fluorescence viability; at 10 µM; active compounds read high

Compound	inhibition
Cc1ccsc1/C=N/n1c(=S)[nH]nc(C)c1=O	99% (active)
CCOc1cccc(/C=C/c2ccc3ccccc3n2)c1OC(C)=O	66% (active)
CN(C)CCOc1cccc(Br)c1	-3.33% (inactive)
COc1ccc2c(c1)CCC/C2=N\OC(=O)c1ccccc1F	-7.06% (inactive)
COc1ccccc1-c1nnc(NC(=O)c2cccc(N3C(=O)CCC3=O)c2)o1	-4.87% (inactive)
COc1ccc(C(=O)NC(=O)CSc2nnc(-c3ccco3)n2-c2ccccc2)cc1	-4.51% (inactive)
Cc1cc(C(C)(C)C)cc(S(=O)(=O)Nc2ccc(C(=O)O)cc2)c1C	-3.3% (inactive)
COc1ccccc1/C=C/CN1CCC(CO)(Cc2ccccc2)CC1	32.1% (inactive)
O=C(CCN1C(=O)c2ccncc2C1=O)Nc1cc(F)ccc1F	-6.67% (inactive)
O=C(c1cccc(C(=O)N2CCN(c3ccc(F)cc3)CC2)c1)N1CCN(c2ccc(F)cc2)CC1	-10.6% (inactive)
C/C=C/c1ccc(OCCCCN2CCC(C)CC2)c(OC)c1	95.6% (active)
COC(=O)c1ccc(N(CC(=O)NC2CCCC2)C(=O)CNC(=O)c2ccco2)cc1	-5.36% (inactive)
COc1cc(/C=N\NC(=O)c2nonc2N)c(OC)cc1Br	-4.69% (inactive)
CCCCNC(=O)N1CCN(S(C)(=O)=O)CC1	-0.76% (inactive)
COc1cc(C(=O)N[C@@H](C)C(=O)NCc2ccco2)cc(OC)c1OC	-6.03% (inactive)
CC(C)CCC(C)NC(=O)c1ccc2nccnc2c1 (stereo unspecified)	11.2% (inactive)
Cc1cccc(NC(=S)N2CCC(c3nc4ccccc4s3)CC2)c1	-0.22% (inactive)
O=C1CN(C(=O)CN2C(=O)NC3(CCCCC3)C2=O)c2ccccc2N1	-5.28% (inactive)
CCOC(=O)C1=C(CN2CCc3ccccc32)NC(=O)NC1c1ccc(Cl)cc1 (stereo unspecified)	55.5% (active)
COC(=O)CCNC(=O)c1ccc2[nH]c(C)c(C)c2c1	-6.37% (inactive)
Cc1cccc(-n2c(N)cc(=O)nc2SC(C)C(=O)NC2CCCCC2)c1 (stereo unspecified)	55.9% (active)
Cc1cccc(C)c1NC(=O)CNC(=O)Cc1ccc(Br)cc1	-3.9% (inactive)
CCc1ccccc1NC(=O)CN(c1ccc(OC)cc1OC)S(=O)(=O)c1ccccc1[N+](=O)[O-]	27.7% (inactive)
CC1=C/C(=N\S(=O)(=O)c2ccccc2)C(C(C)C)=CC1=O	-0.21% (inactive)
COCCNC(=S)Nc1cc(S(=O)(=O)N2CCOCC2)ccc1N1CCCCC1	-2.67% (inactive)
NC(N)=Nc1nc2ccc(Br)cc2c(=O)[nH]1	16.6% (inactive)
